Experiment [1] can be described thus: NCI Yeast Anticancer Drug Screen. Data for the rad50 strain (AID 155).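 Note: 0% = growth of vehicle-only cultures of the same strain.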 Conditions: S. cerevisiae rad50 strain growth inhibition, stronger effect = higher value. Put shortly: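 Growth of the mutant yeast was measured after compound exposure and referenced to vehicle-treated cultures.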
Experiment [2] in a line: NCI Yeast Anticancer Drug Screen. Data for the mec2-1 strain (AID 157). Conditions: S. cerevisiae mec2-1 strain, stronger effect = higher value. Put shortly:
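Each compound was tested on mec2-1 yeast, a strain altered in DNA damage repair or cell cycle control. Growth inhibition is reported relative to vehicle.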

The nature of experiment [3]: NCI Yeast Anticancer Drug Screen. Data for the sgs1 mgt1 strain (AID 161).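 Note: 0% = growth of cultures given vehicle only.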 Particulars: S. cerevisiae sgs1 mgt1 strain, stronger effect = higher value. In outline:
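Mutant yeast exposed to compound; growth scored against vehicle-only wells.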

The nature of experiment [4]: NCI Yeast Anticancer Drug Screen. Data for the cln2 rad14 strain (AID 165).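 Note: 0% = growth equal to vehicle treated cultures.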 Conditions: S. cerevisiae cln2 rad14 strain, stronger effect = higher value. Put shortly: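 Test compounds were added to cln2 rad14 yeast cultures; inhibition of growth was then determined by comparison with vehicle treatment.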
The nature of experiment [5]: NCI Yeast Anticancer Drug Screen. Data for the bub3 strain (AID 167). Particulars: S. cerevisiae bub3 mutant strain, stronger effect = higher value. Put shortly: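 Whole-cell yeast assay. The mutant strain was incubated with compounds, and growth inhibition was determined by comparison with vehicle-treated cells.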
Experiment [6] can be described thus: NCI Yeast Anticancer Drug Screen. Data for the mlh1 rad18 strain (AID 175). Conditions: S. cerevisiae mlh1 rad18 strain growth inhibition, stronger effect = higher value. In outline: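 Inhibition values reflect reduced growth of mutant yeast versus vehicle-treated controls following compound exposure; the mutations affect DNA damage repair.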
Where [7] appears, read: at 5.0 µM (retest, dose inferred, filed as 0.5).
The mark [8] stands for this setting: at 50.0 µM (retest, dose inferred, filed as 5.0).

About 79,000 compounds went through this panel and 15% of them were active in at least one assay; those are over-represented in the sample as a whole. Values without a mark were called inactive. Active and inactive are the calls of the source. Cut-off read from the data, not from the text of the source: active = growth inhibition above about 70%; inactive = the rest.

Take `CN(C)c1ccc(C(O)(Cc2cccnc2)c2ccc(N(C)C)cc2)cc1`: the growth inhibition in experiment [1] (setting [7]) is -3%; in experiment [1] (setting [8]), 2%; in experiment [1] (at 50.0 µM), 39.2%; in experiment [2] (setting [7]) it was -4%; in experiment [2] (setting [8]), 6%; in experiment [2] (at 50.0 µM), 36.8%. The growth inhibition is -2% in experiment [3] (setting [7]); 4% in experiment [3] (setting [8]); 53% in experiment [3] (at 50.0 µM); -1% in experiment [4] (setting [7]); -4% in experiment [4] (setting [8]); 13.3% in experiment [4] (at 50.0 µM). The growth inhibition was -3% in experiment [5] (setting [7]); 1% in experiment [5] (setting [8]); 72% (active) in experiment [5] (at 50.0 µM); -5% in experiment [6] (setting [7]); 8% in experiment [6] (setting [8]); 54.9% in experiment [6] (at 50.0 µM).
On to `C=C(CS(=O)(=O)c1ccccc1)[P+](c1ccccc1)(c1ccccc1)c1ccccc1`, for which the growth inhibition was 0% in experiment [1] (setting [7]); 95% (active) in experiment [1] (setting [8]); 29.2% in experiment [1] (at 50.0 µM); -6% in experiment [2] (setting [7]); 92% (active) in experiment [2] (setting [8]); 37.5% in experiment [2] (at 50.0 µM). Moreover, the growth inhibition in experiment [3] (setting [7]) is -6%; in experiment [3] (setting [8]), 95% (active); in experiment [3] (at 50.0 µM) it was 34.4%; in experiment [4] (setting [7]), -1%; in experiment [4] (setting [8]), 81% (active); in experiment [4] (at 50.0 µM), 28.5%. Besides, the growth inhibition in experiment [5] (setting [7]) was -3%; in experiment [5] (setting [8]) it was 88% (active); in experiment [5] (at 50.0 µM) it was 2.15%; in experiment [6] (setting [7]) it was -2%; in experiment [6] (setting [8]) it was 92% (active); in experiment [6] (at 50.0 µM), 67.5%.
As for `O=C1c2ccccc2C(=O)c2cc(O)ccc21`, the growth inhibition in experiment [1] (setting [7]) is 34%; in experiment [1] (setting [8]) it was 91% (active); in experiment [1] (at 50.0 µM), 84.8% (active); in experiment [2] (setting [7]), -13%; in experiment [2] (setting [8]) it was 77% (active); in experiment [2] (at 50.0 µM), 56.1%. Besides, the growth inhibition in experiment [3] (setting [7]) was 2%; in experiment [3] (setting [8]), 82% (active); in experiment [3] (at 50.0 µM), 69%; in experiment [4] (setting [7]), 11%; in experiment [4] (setting [8]), 54%; in experiment [4] (at 50.0 µM) it was 64.4%. Also, the growth inhibition in experiment [5] (setting [7]) is 44%; in experiment [5] (setting [8]), 84% (active); in experiment [5] (at 50.0 µM), 80.3% (active); in experiment [6] (setting [7]), 15%; in experiment [6] (setting [8]) it was 87% (active); in experiment [6] (at 50.0 µM), 85% (active).
As to `CCOC(=O)c1cnccc1CC1(C#N)c2ccccc2C=CN1C(=O)c1ccccc1` (configuration not stated), the growth inhibition in experiment [1] (setting [7]) was 5%; in experiment [1] (setting [8]), 67%; in experiment [1] (at 50.0 µM), 86.7% (active); in experiment [2] (setting [7]), -2%; in experiment [2] (setting [8]) it was 83% (active); in experiment [2] (at 50.0 µM), 83.5% (active). The growth inhibition in experiment [3] (setting [7]) was 4%; in experiment [3] (setting [8]) it was 67%; in experiment [3] (at 50.0 µM), 93.2% (active); in experiment [4] (setting [7]), -7%; in experiment [4] (setting [8]) it was 68%; in experiment [4] (at 50.0 µM), 52.2%. For the same compound, the growth inhibition was 6% in experiment [5] (setting [7]); 71% (active) in experiment [5] (setting [8]); 75% (active) in experiment [5] (at 50.0 µM); 3% in experiment [6] (setting [7]); 67% in experiment [6] (setting [8]); 89.2% (active) in experiment [6] (at 50.0 µM).
On to `Cc1csc(N)[n+]1CCC(=O)[O-]`, for which the growth inhibition was -1% in experiment [1] (setting [7]); -3% in experiment [1] (setting [8]); -3.95% in experiment [1] (at 50.0 µM); -1% in experiment [2] (setting [7]); -2% in experiment [2] (setting [8]); -23.1% in experiment [2] (at 50.0 µM). The growth inhibition was -1% in experiment [3] (setting [7]); -2% in experiment [3] (setting [8]); -2.8% in experiment [3] (at 50.0 µM); -3% in experiment [4] (setting [7]); 3% in experiment [4] (setting [8]); 31.5% in experiment [4] (at 50.0 µM). Also, the growth inhibition in experiment [5] (setting [7]) was -1%; in experiment [5] (setting [8]), 1%; in experiment [5] (at 50.0 µM) it was -14.6%; in experiment [6] (setting [7]) it was 0%; in experiment [6] (setting [8]), -3%; in experiment [6] (at 50.0 µM) it was -24.5%.
Consider `O/N=C1/CCCC/C1=C/c1ccc(Cl)cc1`, for which the growth inhibition in experiment [1] (setting [7]) is -152%; in experiment [1] (setting [8]), -124%; in experiment [1] (at 50.0 µM), 82.7% (active); in experiment [2] (setting [7]) it was -48%; in experiment [2] (setting [8]) it was -53%; in experiment [2] (at 50.0 µM), 53.4%. The growth inhibition in experiment [3] (setting [7]) is -63%; in experiment [3] (setting [8]), -23%; in experiment [3] (at 50.0 µM) it was 74% (active); in experiment [4] (setting [7]) it was -57%; in experiment [4] (setting [8]), -62%; in experiment [4] (at 50.0 µM) it was 64.8%. Moreover, the growth inhibition is -66% in experiment [5] (setting [7]); -78% in experiment [5] (setting [8]); 65.5% in experiment [5] (at 50.0 µM); -144% in experiment [6] (setting [7]); -111% in experiment [6] (setting [8]); 80% (active) in experiment [6] (at 50.0 µM).
Take `COc1nc(NC2OC(CO)C(O)C(O)C2O)c(Cl)c(=O)[nH]1` (configuration not stated): the growth inhibition is 1% in experiment [1] (setting [7]); 1% in experiment [1] (setting [8]); 47.5% in experiment [1] (at 50.0 µM); 4% in experiment [2] (setting [7]); 12% in experiment [2] (setting [8]); -0.6% in experiment [2] (at 50.0 µM). Besides, the growth inhibition in experiment [3] (setting [7]) was 12%; in experiment [3] (setting [8]), 4%; in experiment [3] (at 50.0 µM), 24.1%; in experiment [4] (setting [7]) it was 7%; in experiment [4] (setting [8]), 11%; in experiment [4] (at 50.0 µM), 20.6%. Further, the growth inhibition in experiment [5] (setting [7]) is 4%; in experiment [5] (setting [8]), 14%; in experiment [5] (at 50.0 µM) it was 15.3%; in experiment [6] (setting [7]), 4%; in experiment [6] (setting [8]), 5%; in experiment [6] (at 50.0 µM), 1.65%.
On to `CN(C)C(=S)N1C(=S)N(c2ccccc2)C(=Nc2ccccc2)C1=Nc1ccccc1`, for which the growth inhibition in experiment [1] (setting [7]) was -25%; in experiment [1] (setting [8]) it was -4%; in experiment [1] (at 50.0 µM), 49.4%; in experiment [2] (setting [7]), -9%; in experiment [2] (setting [8]) it was -11%; in experiment [2] (at 50.0 µM), -23.6%. In addition, the growth inhibition was -3% in experiment [3] (setting [7]); -12% in experiment [3] (setting [8]); -5% in experiment [3] (at 50.0 µM); -18% in experiment [4] (setting [7]); -12% in experiment [4] (setting [8]); -18.3% in experiment [4] (at 50.0 µM). The growth inhibition in experiment [5] (setting [7]) was -13%; in experiment [5] (setting [8]), -8%; in experiment [5] (at 50.0 µM), -30.1%; in experiment [6] (setting [7]), -20%; in experiment [6] (setting [8]) it was -24%; in experiment [6] (at 50.0 µM), -7.7%.
On to `O=C(Nc1cc(Cl)ccc1Oc1cc(Cl)c(Cl)cc1S(=O)(=O)O)Nc1cc(Cl)ccc1Oc1cc(Cl)c(Cl)cc1S(=O)(=O)O`, for which the growth inhibition was -10% in experiment [1] (setting [7]); 81% (active) in experiment [1] (setting [8]); 85% (active) in experiment [1] (at 50.0 µM); -3% in experiment [2] (setting [7]); 73% (active) in experiment [2] (setting [8]); 87.4% (active) in experiment [2] (at 50.0 µM). Also, the growth inhibition is -13% in experiment [3] (setting [7]); 79% (active) in experiment [3] (setting [8]); 84.1% (active) in experiment [3] (at 50.0 µM); 23% in experiment [4] (setting [7]); 56% in experiment [4] (setting [8]); 76% (active) in experiment [4] (at 50.0 µM). Moreover, the growth inhibition was 14% in experiment [5] (setting [7]); 78% (active) in experiment [5] (setting [8]); 86% (active) in experiment [5] (at 50.0 µM); -4% in experiment [6] (setting [7]); 91% (active) in experiment [6] (setting [8]); 85.3% (active) in experiment [6] (at 50.0 µM).

Values taken from PubChem BioAssay (NCI).
